In the supplement of paper PMC6555819 one finds PBM binding z-score data, which are given here for 40 sequences.

The subject of the test is VDR:RXRa (NR concentration 270 nM, RXRa partner concentration 90 nM). Description: PBM binding z-score (relative to random genomic background probes); higher = stronger binding; sequences stand for … in GC…GCGATTGACAGCGTAGAATGAAGG
As for the experimental part:
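Protein-binding microarray (Agilent 4x180K custom design, double-stranded 60-nt probes: 5' GC cap, 34-nt variable region, 24-nt constant primer region; full probe sequence given). Purified or IVT nuclear receptor:RXRα heterodimers (3:1 NR:RXRα, mostly 270:90 nM) or homodimers were incubated for 1 h in PBS with 2% milk and no ligand, then detected with Alexa488 antibodies. Fluorescence from o1-orientation probes (~5 replicates averaged) was converted to z-scores against 500 random hg19 background probes. Variable regions are seed direct-repeat (DR0–DR5) sites, all their single-nucleotide variants and half-site ablations.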
As to GGAACGAGGGCAAAGTTGTTAGCATCTGTCGACG, the PBM binding z-score amounted to 1.09.

As to GCATATTGGTAATACAAGGTGAAAGTCCGATTGT, the PBM binding z-score was -0.16.

CGTCCAAGGTCTGCAGGTCAGTGAAAGCGACGTG yielded a PBM binding z-score of -0.117.

As to GGTGCTAGGTCAGGTTGGTCAGCTAACGGGTACG, the PBM binding z-score was found to be 1.25.

TAGCCTAGGTCATTCAGTGGCCAGTATAGAAAGC: the PBM binding z-score was 2.43.

For CGAACTAGGTTATTGACAGGACAGTGAATAGTAA, the PBM binding z-score turned out to be 0.204.

Regarding TCTTGTAGATCTAGCAGGTTAAGAAAGCCTGAGT, the PBM binding z-score was 0.391.

Turning to AATCCAGGGTCATCGTAGGCCAGAGTACGCACAG, the PBM binding z-score was 5.32.

CCTGGTAGGTCAATGGTCAGCTAAAGCAGCTCGC showed a PBM binding z-score of 1.33.

As for CGATCGAGGGCATGAGTTGATAGCAAATGCCGAT, the PBM binding z-score was determined as 0.973.

In turn, CCTTACGGGTCACGAGGTTAGAGCACGACGAGCG displayed a PBM binding z-score of 4.98.

For the sequence CGTCAAAGTTCAAGGTAACGTAACAGAAAGCAGC, the PBM binding z-score came to 3.78.

Regarding AGAATGAGGTGACCAAAGATCAGGGAAACGCTTG, the PBM binding z-score stood at 0.0943.

GCAGACAGGTGAAACGCAGGAAACTCAGGGTGGC displayed a PBM binding z-score of -0.533.

Turning to GCGACTGGGGTATCAGCAGGTTACCATAACTTAA, the PBM binding z-score was -0.202.

For the sequence CCTGCTAGGGCAATGGTCAGCTAAAGCAGCTCGC, the PBM binding z-score was -0.874.

In the case of CGAACTAGGTCATCCAGGACAGTCAATACATTGA, the PBM binding z-score was found to be 4.83.

Take GCGACTGGGGCCTCAGCAGGTTACCATAACTTAA: the PBM binding z-score is -0.529.

As for GCTCGGAGGATAAGGTCAGAGCTTTGTCCGTAGA, the PBM binding z-score came to 1.15.

CCATACGGGTCACGAGGTTATAGCACGACGAGCG showed a PBM binding z-score of 5.02.

Sequence TGTCAAAGTTCAAAGGTAACGTGAGTATCCACAC gave a PBM binding z-score of 5.2.

ACAGACAGGTGATGAAAGTAACTCAGGCTATCAT gave a PBM binding z-score of -0.184.

ATCTCGAGGTAAAGTTCAGTGAAAGATCGATAGA: the PBM binding z-score amounted to 1.64.

Consider ATCGCAAGGTCGAAGGTGAGTATACCCACCCGAA, for which the PBM binding z-score stood at 1.8.

Regarding ACTCGGAGCACAAAGGTCAGAGCTACGCCAGTGA, the PBM binding z-score was determined as 3.58.

In turn, ACTATTAGTTGACTTAGGGCAACCCATACGACGC returned a PBM binding z-score of 0.512.

TGAATGAGGTTAACGATCAGGGAACGTGGCGTCG had a PBM binding z-score of 1.05.

Sequence TCTTGTAGATCAACAGGAGGTTAAGAACGATCGA had a PBM binding z-score of 0.419.

On to TCTAGTTTGTCAAAGGTCACACACTCGAAATGCG, for which the PBM binding z-score stood at 5.12.

For CAAACTCGGTCACAGAGGTCAAAGTCCGTGCGTA, the PBM binding z-score was found to be 7.57.

For CAAACTAGGTCACGAAAGGTCATAGTCGAATGAC, the PBM binding z-score turned out to be 6.92.

CCTAGCAAGCCAATCTGGGTCACTCAAGGCTTGA came in with a PBM binding z-score of 0.396.

Regarding AGAATGAGGTAAAGATCAGGGAAACAGAATACAT, the PBM binding z-score turned out to be 0.0577.

Take CCGACTGGGGCAGAAAGGTTACCACACCATCCGG: the PBM binding z-score stood at 1.15.

Turning to TCTTGTAGATCAAAGGCTAAGAAAGCCGAAGCCT, the PBM binding z-score is -0.203.

Take TCTAGCAGGCTAGAGGGTCACTCAAGAGGTACGG: the PBM binding z-score amounted to 1.38.

AGAATGAGGTTATGAAGATCAGGGAATTGCGGTC came in with a PBM binding z-score of 1.44.

CCTACTGGGCCATTCAGGGGTCATTGATCATATG registered a PBM binding z-score of 4.82.

In turn, CGTCCAAGGTCAAGGTCAGTTAAAGAGACTCGAA gave a PBM binding z-score of 4.83.

The sequence TCTTGTAGATTAAGCAGGTTAAGAAAGCCTGAGT registered a PBM binding z-score of 0.313.
